The campaign covered roughly 3,300 compounds. About 280 (8.5%) were called active. The sample holds actives, similar compounds and a random draw of the others, so the mix is not that of the screen. Values without a mark were called inactive.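 Rule for the calls: active = mean growth inhibition over the two runs of 50% or more; inactive = mean growth inhibition under 50%.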

The record followed here is PubChem BioAssay AID371 (SRMLSC, 2006).

A short description of this assay: A549 NSCLC cell proliferation inhibitors – ATP luminescence, human non-small cell lung line, primary screen (AID 371).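 Note: compound exposure lasted 72 h before the ATP read; 0% = untreated cell signal and 100% = no luminescence left.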 The settings on record: at 10 µM, stronger effect = higher value.
On to `CCOc1cccc(-c2nnc3sc(-c4cc(OC)c(OC)c(OC)c4)nn23)c1`, for which the growth inhibition is 53.3% (active).
As for `O=C(O)CCN(CCC(=O)O)c1nnc(SCc2ccccc2)s1`, the figure is -4.61%; as for `CCCCNC(=O)N1CCOCCOCCN(C(=O)NCCCC)CCOCC1`, 2.17%.
As for `CC1(C)Cc2c(C#N)c(N3CCN(C(=O)c4ccco4)CC3)nc(-c3ccco3)c2CS1`, the figure is 50.1% (active); as for `COc1ccc(-c2coc3cc(O)cc(O)c3c2=O)cc1`, 21.9%.
Take `CCOC(=O)c1nc2nc(C)c(Cl)c(=O)n2[nH]1`: the growth inhibition was -2.82%.
With `Cc1ccc(NC(=O)CSC2=C(C#N)C(c3ccco3)C3=C(CCCC3=O)N2)cc1` (stereo unspecified), the growth inhibition was 31.5%.
Under `O=C(Nc1ccc2c(c1)OCO2)c1cncc(Br)c1` stands 4.86%; under `COc1ccc(C2/C(=C(/O)c3cnn(-c4ccccc4)c3C)C(=O)C(=O)N2CCN(C)C)cc1OC` (stereo unspecified), 7.72%.
Under `COc1cccc(C(=O)OCCN(C)C(C)(C)C)c1` stands 0.03%.
As to `COCCNC(=O)c1c(N)n(CCC2=CCCCC2)c2nc3ccccc3nc12`, the growth inhibition was 91.2% (active).
On to `Cc1ccc(CNC(=O)c2cc3c(=O)n4ccccc4nc3n(CC3CCCO3)c2=N)cc1` (stereo unspecified), for which the growth inhibition was 44.3%.
For the compound `COC(=O)CNC(=O)c1c(C)cc(=O)oc1C`, the growth inhibition was 0.81%.
Under `Cn1c(OCc2ccc3c(c2)OCO3)nc2c1c(=O)n(Cc1cccc(Cl)c1)c(=O)n2C` stands -0.73%; under `Cc1nc(-c2c(-c3ccc(O)cc3O)noc2C(F)(F)F)cs1`, 41.5%; under `Cn1c2ccccc2c2nn(-c3ccccc3)c(=O)cc21`, 12.4%.
Consider `CC(C)c1nc2n[nH]c(N)c2c2c1CCC2`, for which the growth inhibition was -2.18%.
On to `COc1cccc2c1C(=O)c1c(O)c3c(c(O)c1C2=O)C[C@@](O)(C(C)=O)C[C@@H]3O[C@H]1C[C@H](N)[C@H](O)[C@H](C)O1`, for which the growth inhibition is 94.4% (active).
As for `C[C@]12CC[C@@H]3c4ccc(O)cc4CC[C@H]3[C@@H]1CCC2=O`, the figure is 14.8%; as for `Cc1cc(C)n(-c2c(F)c(F)c(CN3CCCCC3)c(F)c2F)n1`, 9.57%.
Under `O=CN1CCN(C(=O)CN2C(=O)c3ccccc3C2=O)CC1` stands -3.2%; under `Cc1cc2ccccc2cc(C)c1=O`, 9.2%; under `Cc1c(CCC#N)c(N2CCN(C3CCCCC3)CC2)n2c(nc3ccccc32)c1C#N`, 89.1% (active).
With `COCCOCCOCCC(=O)NC1CC2CCC1(C)C2(C)C` (stereo unspecified), the growth inhibition is 0.85%.
As for `CCOC(=O)C1=C(C)NC(C)=C(C(=O)OC)C1c1cccc(Cl)c1Cl` (stereo unspecified), the figure is 79.5% (active).
Consider `C=CCc1cccc(/C=N/n2cnnc2)c1O`, for which the growth inhibition was 2.3%.
As for `CCN(CC)c1ccc2cc(-c3nnc(-c4ccncc4)o3)c(=O)oc2c1`, the figure is 11.3%; as for `CSc1nc2[nH]c3c(c2c2ncnn12)CCCC3`, 38.4%; as for `Cn1c(N2CCN(c3ccccn3)CC2)nc2c1c(=O)n(Cc1ccccc1Cl)c(=O)n2C`, 7.18%.
As for `CCCN(CCC)C(=O)CC(c1ccc(F)cc1)c1ccco1` (stereo unspecified), the figure is 38.5%; as for `CCN1CCN(c2nc3c(C)cccn3c(=O)c2/C=C(\C#N)S(=O)(=O)c2ccc(C)cc2)CC1`, 1.14%.
Under `Cc1c(NC(=O)c2coc(=O)c(Br)c2)c(=O)n(-c2ccccc2)n1C` stands 80.5% (active); under `COCc1cc(=O)[nH]c(Nc2nc3ccccc3o2)n1`, 66.6% (active).
Regarding `Cc1ccc2cc(CNC(C)(C)C)c(=O)[nH]c2c1`, the growth inhibition is -14.5%.
Turning to `Cc1ccc(C(=O)/C=C/Nc2cccc(O)c2)cc1`, the growth inhibition is 37.1%.
`C/C(=N\O)C1(C)N(O)C(C)(C)C(c2ccco2)=[N+]1[O-]` (stereo unspecified): the growth inhibition is 2.56%.
Under `COc1cccc2c1C(=O)c1c(O)c3c(c(O)c1C2=O)C[C@@](O)(C(=O)CO)C[C@@H]3O[C@H]1C[C@H](N)[C@H](O)[C@H](C)O1` stands 82.1% (active); under `CC1(C)Cc2c(sc3nc(SCC(=O)NCc4ccco4)n(-c4ccccc4)c(=O)c23)CS1`, 22.8%.
Consider `CNCCCC12CCC(c3ccccc31)c1ccccc12`, for which the growth inhibition is 52.9% (active).
As for `O=C(O)CCSc1ccc2ccccc2n1`, the figure is 1.45%; as for `CCSC1=C(C#N)C(c2cccs2)C(C(=O)OC)=C(C)N1` (stereo unspecified), 30.4%; as for `Cn1c(NCC(O)c2ccccc2)nc2c1c(=O)n(Cc1ccc(Cl)cc1)c(=O)n2C` (stereo unspecified), 71.7% (active).
In the case of `CCSc1nnc(NC(=O)C(C(F)(F)F)C(F)(F)F)s1`, the growth inhibition is 7.68%.
As for `CC(C)(C)c1cc(-c2ccco2)c(C#N)c(SCC#N)n1`, the figure is 5.39%; as for `COc1cc2[nH]c3c(=O)n(CCN(C(C)C)C(C)C)cnc3c2cc1OC`, 5.76%.
Turning to `O=C(NCCc1ccccc1)/C(=N\O)c1ccccc1`, the growth inhibition was 10.9%.
As to `CN1CCN(c2ncnc3c2[nH]c2ccc(F)cc23)CC1`, the growth inhibition was 18.6%.
`COC(=O)c1ccc(CSc2ncnc3c2sc2nc(N4CCOCC4)c4c(c23)CCCC4)o1`: the growth inhibition was -12.8%.
As to `CCCc1cc(=O)oc2c(CN3CCN(C)CC3)c(O)c(Cl)cc12`, the growth inhibition is 1.1%.
Under `CCc1nnc(NC(=O)CSc2nc(C)c3c(c2C#N)CCCC3)s1` stands 47.6%.
Under `Clc1ccc2[nH]c3c(NCCN4CCOCC4)ncnc3c2c1` stands 34.3%; under `COc1ccc(N(CN2C(=O)C3C4C=CC(C4)C3C2=O)C(=O)c2ccco2)cc1` (stereo unspecified), 4.02%; under `CN(C)CCN(Cc1ccccc1)c1ccccn1`, 0.66%.
For the compound `COc1ccc(N2CCN(C3CC(=O)NC3=O)CC2)cc1` (stereo unspecified), the growth inhibition is 1.16%.
Under `COCCNc1nc2c(c(=O)n(C)c(=O)n2C)n1Cc1cccc(C(F)(F)F)c1` stands 36.4%.
As for `Nc1c(Br)cc2oc(-c3ccccc3)nc2c1Br`, the figure is 31.4%; as for `Cn1c(=O)n(C)c2cc(C(=O)c3ccccc3)ccc21`, 5.5%; as for `COc1ccccc1C(=O)NCC(=O)n1nc(C)cc1C`, 4.23%.
As for `CC[C@H]1CN2CCc3cc(OC)c(OC)cc3[C@@H]2C[C@@H]1C[C@H]1NCCc2cc(OC)c(OC)cc21`, the figure is 78.5% (active).
With `Cc1cc2c(C)nc(Cc3ccccc3)nc2o1`, the growth inhibition is 1.92%.
As for `COc1ccc2c(c1OC)C(=O)OC2C1c2c(cc3c(c2OC)OCO3)CCN1C` (stereo unspecified), the figure is 23.2%.
